Reference: article PMC10726135, “HNF4α isoforms regulate the circadian balance between carbohydrate and lipid metabolism in the liver”
Over roughly 18,000 sequences, “log2 normalized intensity” has its median near 0.36; the highest 2% begin near 7.3. The full list was thinned out, with the highest values kept by preference.

What follows are sequences tested against T1, HNF4alpha8 (COS-7 nuclear extract) (Homo sapiens, UniProt P41235-5 1-452) (assay: protein-binding microarray; COS-7 nuclear extract on double-stranded Agilent 4x180k PBM; binding buffer, salt, pH and temperature not given in the material; high values mean tight binding). Settings: chain copies: 2; label: 3' end of strand 1 on the slide; dsDNA, one strand shown.
T1 sequence: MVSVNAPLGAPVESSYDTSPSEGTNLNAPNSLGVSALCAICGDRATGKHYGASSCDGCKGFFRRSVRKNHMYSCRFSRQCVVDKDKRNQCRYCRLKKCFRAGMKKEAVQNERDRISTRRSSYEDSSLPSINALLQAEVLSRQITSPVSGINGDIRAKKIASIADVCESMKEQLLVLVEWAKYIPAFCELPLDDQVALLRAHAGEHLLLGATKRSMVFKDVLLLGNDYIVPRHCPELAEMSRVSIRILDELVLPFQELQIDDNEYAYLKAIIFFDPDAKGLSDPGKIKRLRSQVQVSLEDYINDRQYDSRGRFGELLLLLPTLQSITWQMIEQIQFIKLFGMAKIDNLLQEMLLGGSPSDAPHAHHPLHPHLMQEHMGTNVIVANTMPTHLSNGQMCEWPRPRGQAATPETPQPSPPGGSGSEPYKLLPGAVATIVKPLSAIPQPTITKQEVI
In short: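 Nuclear extracts came from COS-7 cells transiently transfected by CaPO4 with a human HNF4α isoform expression vector. They were applied to a custom Agilent SurePrint G3 4x180k array of ~60-nt oligonucleotides, made double-stranded, with ~44,000 test sequences spotted in quadruplicate. Bound HNF4α was imaged at 2-µm resolution on an Agilent G2565CA scanner. Binding signal was taken as background-corrected, normalized gProcessedSignal from Agilent software.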

Row | Sequence | binding signal [log2 normalized intensity]
1 | AGTCCAAAGGTCAGCCGGGGAAGGTGCAGGGCCTAGGGAGATTAGAGTATCGGTCGA | 5.55
2 | GGCAGATATGAAAGAGCCATGGACTGCTGAGCCTAGGGAGATTAGAGTATCGGTCGA | -0.289
3 | ATTCCCTCCAGCAGGGGATGCCCTTTGACCGCCTAGGGAGATTAGAGTATCGGTCGA | 9.35
4 | ACCTTTGACCCTTCTCTGGGAGAAAGGGAGGCCTAGGGAGATTAGAGTATCGGTCGA | 3.86
5 | TCTTTAAGGACCACATCAAAGGTCATCTCTGCCTAGGGAGATTAGAGTATCGGTCGA | 5.09
6 | TAAGCTACTGAAAATGACCTTTGTTCCCTGGCCTAGGGAGATTAGAGTATCGGTCGA | 9.03
7 | ACCGACCTTTGGTTCCTGAACTCAAACCCCGCCTAGGGAGATTAGAGTATCGGTCGA | 3.35
8 | GCATTAACATCAACATGGACTTTGAGTCATGCCTAGGGAGATTAGAGTATCGGTCGA | 6.9
9 | TTTTTTTTCTTAATTGCCCTTTGCCCTTTGGCCTAGGGAGATTAGAGTATCGGTCGA | 9.03
10 | CTCAGTCATACCACATGGATGGATTCAGATGCCTAGGGAGATTAGAGTATCGGTCGA | 0.256
11 | ATGAACTTTGACCCACCTACATTGATATTCGCCTAGGGAGATTAGAGTATCGGTCGA | 5.5
12 | AAGGTTGGTTTTTGGAGACAGGAGTAGTCAGCCTAGGGAGATTAGAGTATCGGTCGA | 0.982
13 | AAGATCATTCCAGGAATGTTCAAGAAGTTCGCCTAGGGAGATTAGAGTATCGGTCGA | 0.0918
14 | GTGTTTGTCCTTTGTTGCAATGCTGGAACAGCCTAGGGAGATTAGAGTATCGGTCGA | 1.28
15 | TTTACTTATCATAAGTCAGCCTGGCTGAAGGCCTAGGGAGATTAGAGTATCGGTCGA | 1.53
16 | TCAATGGCCCCAGTGCACGTGCATGAGGCCGCCTAGGGAGATTAGAGTATCGGTCGA | -0.475
17 | TGTGGGTTCAAATCCATTCAGCAGCGTGTAGCCTAGGGAGATTAGAGTATCGGTCGA | -0.128
18 | GGGTAACTGACCTTGTTGCCCACCCCCCAAGCCTAGGGAGATTAGAGTATCGGTCGA | 5.8
19 | TGCCTCTTTTCTGCTTTTGGAATTTGACCTGCCTAGGGAGATTAGAGTATCGGTCGA | 8.78
20 | GACTTTGGTTGGATTTCTTGGCTTCTCTTGGCCTAGGGAGATTAGAGTATCGGTCGA | 0.989
21 | TTCCCCAGTGAGGATGTGTGCTCGAGGTGGGCCTAGGGAGATTAGAGTATCGGTCGA | 1.11
22 | TTCTGATCTTTGACCTCTCCAGGGTCCTTGGCCTAGGGAGATTAGAGTATCGGTCGA | 5.35
23 | AACTGTACTTTGGACTGGGGACCTGGTCTGGCCTAGGGAGATTAGAGTATCGGTCGA | 4.79
24 | CAGTGGGAGACAGGCATTAACCCTTTAGTGGCCTAGGGAGATTAGAGTATCGGTCGA | 0.965
25 | ACAGCAGTGGACTTTGACCTTGGCACTGAAGCCTAGGGAGATTAGAGTATCGGTCGA | 9.68
26 | TCATGGCTCACTGCACCTTGACCTCCTGGGGCCTAGGGAGATTAGAGTATCGGTCGA | 5.78
27 | ATCCCCTCCTGGACTTTGGTCTCATGGGCCGCCTAGGGAGATTAGAGTATCGGTCGA | 7.4

Row | Sequence | binding signal [log2 normalized intensity]
28 | TCTTGGAATGTTGAACCTTTCTTTGTCTTTGCCTAGGGAGATTAGAGTATCGGTCGA | 2.31
29 | GAATGGCCAGAGTTCCTGTGCAAGCCCCTGGCCTAGGGAGATTAGAGTATCGGTCGA | -0.986
30 | ATCTCCAGATAAGACTTTGGACTTTGGACCGCCTAGGGAGATTAGAGTATCGGTCGA | 11.8
31 | GAAAGGATCTCACCCAAACCATCCCAGGCAGCCTAGGGAGATTAGAGTATCGGTCGA | 3.1
32 | TGGAGCATGACCCTTTGCAGGTGGGAGAGGGCCTAGGGAGATTAGAGTATCGGTCGA | 0.928
33 | CATGTGGTCCTAAGACTAACCTTTGACCATGCCTAGGGAGATTAGAGTATCGGTCGA | 8.37
34 | CTTTTTGACCTTGCAGTGGCAAGGCAAAAGGCCTAGGGAGATTAGAGTATCGGTCGA | 2.28
35 | TTGACCTTTGGCCAAGGGCAGTGTTTGCCCGCCTAGGGAGATTAGAGTATCGGTCGA | 6.36
36 | TCAGTTTCATTGCACTTTGCCCTCTCTTCAGCCTAGGGAGATTAGAGTATCGGTCGA | 7.35
37 | CCATATCACATTTTAAGGTCTGGCATTCTTGCCTAGGGAGATTAGAGTATCGGTCGA | 1.1
38 | CTAAGCAGCGAAGCTGTGTCAGGCATTGTAGCCTAGGGAGATTAGAGTATCGGTCGA | -0.633
39 | AGAACCTGCCCATGACCTTTGGACTGTGACGCCTAGGGAGATTAGAGTATCGGTCGA | 10.2
40 | TTTGTCACATTCCAGACTTTGTACAAGGGCGCCTAGGGAGATTAGAGTATCGGTCGA | 3.1
41 | CCTCAGTGTGGGACTTTGGTCTGCTGAGTCGCCTAGGGAGATTAGAGTATCGGTCGA | 3.95
42 | AGGTCATGCATAGAAGTATGTCTGGGATTTGCCTAGGGAGATTAGAGTATCGGTCGA | 0.935
43 | AAGCTTCACAAAGGGCTGAGGTTAAAGTCCGCCTAGGGAGATTAGAGTATCGGTCGA | 7.44
44 | CACTTCCCGAGTGAGGCAATGCCTCGCCCTGCCTAGGGAGATTAGAGTATCGGTCGA | -0.664
45 | GATCCACGGAGAATGTAGACCTTTACCACCGCCTAGGGAGATTAGAGTATCGGTCGA | 2.35
46 | TGGGTTCAAAGGTCAGAAAAAGCTGACGCCGCCTAGGGAGATTAGAGTATCGGTCGA | 7.25
47 | CAGCTTTGAAGTGCTTCCTGTGTATTTCTTGCCTAGGGAGATTAGAGTATCGGTCGA | 1.27
48 | TAACGGTGAGGGAGGAGACTTTGACCTCTGGCCTAGGGAGATTAGAGTATCGGTCGA | 7.45
49 | CATCTTTGAAGAGCACAGGGTCAGCAGATCGCCTAGGGAGATTAGAGTATCGGTCGA | 1.59
50 | CACCCAGAACTTTGACCGTTTGATTATTTGGCCTAGGGAGATTAGAGTATCGGTCGA | 2.96
51 | GGGTGGGGTGCTGCCTTTCCTGTGACTTTTGCCTAGGGAGATTAGAGTATCGGTCGA | 2.09
52 | TCATTGCCTCTGGGCTTTGATGGACATTGCGCCTAGGGAGATTAGAGTATCGGTCGA | 3.92
53 | CAGCATGTCTTCTGACCTTTGGCAATATCTGCCTAGGGAGATTAGAGTATCGGTCGA | 5.1
54 | CTTTGGCCAAGGGCAGTGTTTGCCCAGCTTGCCTAGGGAGATTAGAGTATCGGTCGA | 0.731
